Assay results: PubChem BioAssay (EPA / NIEHS)
Calls of active or inactive are those of the source. The calls were made as follows: active = hit-call score of the fitted dose curve at least 0.9, where 1 is the maximum; inactive = score below 0.9.

What was measured:
Conditions in all cases: mRNA level, 48 h; actives raise or lower the signal
[1] = read-out: Cytochrome P450 (CYP24A1), CYP24A1 (gene 1591); experiment: LTEA_HepaRG_CYP24A1: Life Technologies and Expression Analysis (LTEA) Assay for Cytochrome P450 (CYP24A1) using HepaRG (AID 2283478)
Outline: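 Gene expression of CYP24A1 by TaqMan qRT-PCR in HepaRG after 48 h treatment, highest concentration 100 uM; activity fitted in both directions relative to DMSO vehicle.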

[2] = read-out: Cytochrome P450 (CYP1A2), CYP1A2 (gene 1544); experiment: LTEA_HepaRG_CYP1A2: Life Technologies and Expression Analysis (LTEA) Assay for Cytochrome P450 (CYP1A2) using HepaRG (AID 2283479)
Outline: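 In duplicate wells, HepaRG cultures maintained in 0.5% DMSO were treated 48 h across an 8-point, half-log series topping at 100 uM; phenobarbital (1 mM) served as induction control. Expression was read by qRT-PCR.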

[3] = read-out: cysteine-aspartic acid protease (CASP8), CASP8 (gene 841); experiment: LTEA_HepaRG_CASP8: Life Technologies and Expression Analysis (LTEA) Assay for cysteine-aspartic acid protease (CASP8) using HepaRG (AID 2283480)
Outline: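 qRT-PCR readout of CASP8 mRNA, normalized to three housekeeping genes, after 48 h chemical exposure of HepaRG cells; 8-point half-log series, top 100 uM, 0.5% DMSO vehicle. Bidirectional curve fitting against DMSO baseline.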

[4] = read-out: Cytochrome P450 (CYP2B6), CYP2B6 (gene 1555); experiment: LTEA_HepaRG_CYP2B6: Life Technologies and Expression Analysis (LTEA) Assay for Cytochrome P450 (CYP2B6) using HepaRG (AID 2283481)
Outline: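 Human HepaRG, 48 h dosing, 0.5% DMSO vehicle, top dose 100 uM. CYP2B6 transcript by qRT-PCR, housekeeping-normalized, bidirectional curve fit.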

CYP2C9 (gene 1559) = experiment: LTEA_HepaRG_CYP2C9: Life Technologies and Expression Analysis (LTEA) Assay for CYP2C9 using HepaRG (AID 2283484)
Outline: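 HepaRG, 48 h dosing, 8-pt half-log series, top 100 uM, 0.5% DMSO vehicle. Read-out: CYP2C9 transcript by TaqMan qRT-PCR, housekeeping-normalized (ACTB/GAPDH/POLR2A). Gain or loss fitted vs DMSO baseline.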

CYP2E1 (gene 1571) = experiment: LTEA_HepaRG_CYP2E1: Life Technologies and Expression Analysis (LTEA) Assay for CYP2E1 using HepaRG (AID 2283485)
Outline: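 Readout is qRT-PCR of CYP2E1 mRNA, normalized to three housekeeping genes and fitted bidirectionally against 0.5% DMSO. HepaRG cells were dosed 48 h at eight concentrations, highest 100 uM with half-log dilutions.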

CYP4A11 (gene 1579) = experiment: LTEA_HepaRG_CYP4A11: Life Technologies and Expression Analysis (LTEA) Assay for CYP4A11 using HepaRG (AID 2283486)
Outline: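 Human hepatic HepaRG cultures receive duplicate 48 h exposures across a concentration-response series topping at 100 uM. Expression changes in CYP4A11 are measured by qRT-PCR relative to DMSO controls.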

[5] = read-out: Cytochrome P450 3A4 (Homo sapiens) (UniProt P08684); experiment: LTEA_HepaRG_CYP3A4: Life Technologies and Expression Analysis (LTEA) Assay for CYP3A4 using HepaRG (AID 2283487)
Outline: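 Differentiated HepaRG cells, plated 48 h, then dosed 48 h in serum-free induction medium with 0.5% DMSO, 8 half-log concentrations up to 100 uM, duplicate. CYP3A4 mRNA by qRT-PCR, normalized to ACTB/GAPDH/POLR2A; bidirectional fit versus DMSO.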

[6] = read-out: Pro-epidermal growth factor (Homo sapiens) (UniProt P01133); experiment: LTEA_HepaRG_EGF: Life Technologies and Expression Analysis (LTEA) Assay for Epidermal growth factor (EGF) using HepaRG (AID 2283489)
Outline: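 Concentration-response mRNA assay: HepaRG cells dosed 48 h (max 100 uM, 0.5% DMSO), EGF measured by qRT-PCR and normalized to ACTB/GAPDH/POLR2A.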

[7] = read-out: Early growth response protein 1 (EGR1) transcription factor, EGR1 (gene 1958); experiment: LTEA_HepaRG_EGR1: Life Technologies and Expression Analysis (LTEA) Assay for Early growth response protein 1 (EGR1) transcription factor using HepaRG (AID 2283490)
Outline: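 HepaRG, 48 h exposure, 8-pt half-log series from 100 uM, 0.5% DMSO vehicle; EGR1 transcript by TaqMan qRT-PCR (Fluidigm array), housekeeping-normalized; bidirectional fit relative to DMSO baseline.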

Measured: AC50

Cytochrome P450 3A4 (Homo sapiens), sequence (P08684 whole entry, looked up): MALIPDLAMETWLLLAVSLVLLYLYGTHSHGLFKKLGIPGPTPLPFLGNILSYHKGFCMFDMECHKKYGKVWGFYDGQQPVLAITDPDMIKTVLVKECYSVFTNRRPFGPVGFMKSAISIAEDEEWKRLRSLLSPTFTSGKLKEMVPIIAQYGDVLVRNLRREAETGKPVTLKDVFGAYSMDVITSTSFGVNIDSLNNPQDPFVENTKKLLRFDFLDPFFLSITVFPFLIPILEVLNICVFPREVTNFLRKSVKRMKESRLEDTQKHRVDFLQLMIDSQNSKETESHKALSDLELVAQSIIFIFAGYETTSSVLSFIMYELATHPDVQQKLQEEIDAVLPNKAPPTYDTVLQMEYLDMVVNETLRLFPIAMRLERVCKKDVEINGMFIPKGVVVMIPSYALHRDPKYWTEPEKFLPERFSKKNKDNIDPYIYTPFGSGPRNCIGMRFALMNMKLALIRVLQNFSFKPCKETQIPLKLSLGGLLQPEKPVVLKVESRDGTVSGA

O=C(O)C1(c2ccc3c(c2)OC[C@H](Cc2ccc(-c4ccccc4)cc2)[C@H]3O)CCCC1
active: [2] 25 µM | CYP2E1 (gene 1571) 84.5 µM | [5] 4.6 µM | [7] 81.7 µM
inactive: all other assays above

Clc1cccc(Cl)c1
inactive: all assays above

Oc1cc(Cl)c(Cl)cc1Cl
inactive: all assays above

CN(C)C(=S)S
active: [2] 72.3 µM | [4] 29.7 µM
not listed: [6]
inactive: all other assays above

CC(C)(C)c1ccccc1O
active: [4] 1.63 µM | CYP2E1 (gene 1571) 15.1 µM | [5] 12.6 µM
inactive: all other assays above

Cc1cc(C)cc(C)c1
inactive: all assays above

OCCN(CCO)CCO
active: [4] 21.1 µM
inactive: all other assays above

COc1ccccc1N
active: [4] 24.3 µM
inactive: all other assays above

CCCCCCCCCCCCc1cccc(S(=O)(=O)O)c1
active: [2] 45 µM | CYP4A11 (gene 1579) 21.6 µM | [5] 18.9 µM
inactive: all other assays above

Clc1cccc(Cl)c1Cl
inactive: all assays above

N#Cc1cccnc1
inactive: all assays above

O=C(N[C@H]1CN2CCC1CC2)c1ccc2c(c1)OCCO2
inactive: all assays above

CC(C)O.CC(C)O.OCCN(CCO)CCO.OCCN(CCO)CCO.[Ti]
active: CYP2E1 (gene 1571) 50 µM
not listed: [4]
inactive: all other assays above

Oc1c(Cl)cc(Cl)cc1Cl
inactive: [6] | [7]
active: [3] 50 µM
